Out of some 16,000 compounds screened, about 2,600 (16%) were called active. Inconclusive results (about 20%) are left out. The list is a sample of the results. Unmarked numbers belong to inactive results. Calls come from the whole dose curve; as a rule, active = well fitted curve in the direction sought with a large enough effect; inconclusive = small, poorly fitted or top-dose-only effect, or effect the other way; inactive = no such curve, though single readings can be large or run the other way.
Target: Cytochrome P450 2D6 (Homo sapiens) (UniProt P10635)
Sequence (P10635 whole entry, looked up): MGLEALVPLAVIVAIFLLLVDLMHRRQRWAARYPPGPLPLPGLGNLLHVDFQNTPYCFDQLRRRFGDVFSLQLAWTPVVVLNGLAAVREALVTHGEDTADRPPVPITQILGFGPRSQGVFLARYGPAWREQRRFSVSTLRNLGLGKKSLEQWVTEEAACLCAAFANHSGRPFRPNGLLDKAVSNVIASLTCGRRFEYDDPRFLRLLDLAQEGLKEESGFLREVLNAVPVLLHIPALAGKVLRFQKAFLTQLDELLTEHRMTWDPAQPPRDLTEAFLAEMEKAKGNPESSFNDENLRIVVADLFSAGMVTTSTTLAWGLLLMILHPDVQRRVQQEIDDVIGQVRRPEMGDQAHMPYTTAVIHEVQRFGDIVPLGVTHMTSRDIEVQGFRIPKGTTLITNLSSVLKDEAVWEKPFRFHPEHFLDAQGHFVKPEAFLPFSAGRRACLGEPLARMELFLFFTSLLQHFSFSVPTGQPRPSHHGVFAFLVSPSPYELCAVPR
Assay: Cytochrome panel assay with activity outcomes
Settings: recombinant CYP, pro-luciferin dealkylation, luminescence, p450-cyp2d6; series mostly up to 57.1 µM; activity, negative = inhibition: at the top concentration
% is set by controls: 0 for no effect and ±100 for the full control effect.

| SMILES | AC50 | activity, negative = inhibition |
| --- | --- | --- |
| CC/C=C\CC[C@H](O)C1=CCCCC1=O | – | 0.601% [at 11.4 µM] |
| COc1ccc(C(=S)Nc2ccccc2)cc1 | – | -50.9% |
| Cc1ccc(NC(=O)N(Cc2ccco2)C(C)c2ccco2)cc1C (stereo not given) | – | -5.98% |
| CCCc1nnc(SCC(=O)N2CCCC(C)C2)n1CC1CCCO1 (stereo not given) | – | 11.4% |
| CN(C)c1ccc(N=C/C=C2\N(C)c3ccccc3C2(C)C)cc1 | 2.24 µM (active) | – |
| O=C1c2cccc3c(Cl)ccc(c23)C(=O)N1O | – | 10.7% |
| C[C@H]1CN(CCO)CCN1c1ccccc1 | – | 11.2% [at 11.4 µM] |
| N#CCCn1c(=O)c(-c2ccc(F)cc2)nc2cnc(OCc3ccccc3)nc21 | – | 8.49% |
| Cn1c(=O)[nH]c(=O)c2c1nc(CN1CCOCC1)n2Cc1ccccc1 | – | 6.42% |
| NC1(C(=O)O)CC(C(=O)O)C1 (stereo not given) | – | 8.58% |
| COC(=O)N1CCC2(CC1)CN(C(c1ccccc1)c1ccccc1)C2 | 0.794 µM (active) | – |
| O=c1ccc(Oc2nc(N3CCOCC3)nc(N3CCOCC3)n2)n[nH]1 | – | 14.7% |
| CN(C)C(=O)c1ccc(-c2cncnc2NCCN2CCOCC2)cc1 | – | -9.47% |
| NC(N)=NC(N)=Nc1c(F)c(F)c(F)c(F)c1F | – | 13.6% [at 11.4 µM] |
| O=C(CSc1nnc2c(n1)[nH]c1ccc(F)cc12)OCc1ccccc1 | – | 2.72% |
| N#Cc1cc(-c2ccc(Cl)cc2)cnc1Sc1ccccc1 | – | 0.543% |
| O=C(NC1CCCCC1)C1CC=CCC1C(=O)OCC(Cl)=C(Cl)Cl (stereo not given) | – | -29.9% |
| COc1ccccc1CN1CCC2(CC1)CCN(S(C)(=O)=O)CC2 | 0.02 µM (active) | – |
| CCS(=O)(=O)N1CCC(C(=O)NCc2cccnc2)CC1 | – | -6.02% |
| CCN(CC)C(=O)CSc1nnc(-c2ccco2)n1N | – | -28.2% |
| O=C(NC(Cc1ccccc1)C(=O)O)/C(=C\c1ccco1)NC(=O)c1ccc(Br)cc1 (stereo not given) | – | -2.43% |
| C[C@@H](C(=O)Nc1ccc2ccccc2c1)[C@@H]1C[C@@]1(C)[C@@H](NC(=O)c1cnccn1)c1ccccc1 | – | -6.62% |
| COC(=O)c1[nH]c2ccc(Br)cc2c1NC(=O)CN1CCCc2ccccc21 | – | -30% |
| Cc1cccc(C(=O)O/N=C(\N)c2cccc([N+](=O)[O-])c2)c1 | – | 1.21% |
| COc1ccccc1NC(=O)Cn1nnc(-c2ccccc2NC(=O)c2cc3ccccc3oc2=O)n1 | – | -3.14% |

| SMILES | AC50 | activity, negative = inhibition |
| --- | --- | --- |
| CO[C@@H]1/C=C\CC(=O)N[C@@H](C)C(=O)OC[C@H](NS(=O)(=O)c2ccc(C)cc2)[C@H](C)/C=C\CC(=O)OC[C@H]1C | – | -18.7% [at 11.4 µM] |
| COc1ccc(/C=N/NC(=O)c2cc(-c3ccc(C)cc3C)nc3ccccc23)cc1COC(C)=O | – | 1.39% |
| COc1cccc(-c2cc(NCc3cccs3)ncn2)c1 | 12.6 µM (active) | – |
| O=C(O)[C@@H]1[C@@H]2C[C@H]([C@@H](Br)[C@H]2N2C(=O)CCC2=O)[C@@H]1C(=O)O | – | -2.86% [at 11.4 µM] |
| CCN1CCCC1CNC(=O)CSCc1nc(-c2ccccc2C)oc1C (stereo not given) | 8.91 µM (active) | – |
| C=CCc1cccc2cc(C(=O)N(CC)CC)c(=O)oc12 | – | -3.73% |
| CS(=O)(=O)N1CCC2(CCN(Cc3nccs3)CC2)CC1 | – | 7.26% |
| O=c1c(-c2ccc(Cl)cc2)[n+]([O-])c2ccccc2n1OCc1ccccn1 | – | 14.8% |
| O=C1[C@H]2[C@H]3[C@H](O)[C@H](O)C/C(=N/OC[C@@H](O)COCc4ccco4)[C@@H]3CC[C@@H]2C(=O)N1C[C@@H]1CCCO1 | – | 3.77% [at 11.4 µM] |
| OCCN(CCO)c1ncnc2nc[nH]c12 | – | -3.25% [at 11.4 µM] |
| O=C(Nc1ccc2oc(-c3ccccc3F)nc2c1)c1ccc2c(c1)OCCO2 | – | -24.9% |
| CN(C)c1ncc2nc(-c3ccccc3)c(=O)n(CCc3ccccc3)c2n1 | – | -2.25% |
| CCOC(=O)C(C)Sc1ncc(OC)c(Sc2ccc(Cl)cc2)n1 (stereo not given) | – | -12.6% |
| OC[C@@H]1O[C@@H](n2cnc3c(NC4CCCCC4)ncnc32)[C@@H](O)[C@H]1O | – | -1.5% |
| C[C@H](O/N=C1/[C@H]2O[C@@H]2[C@@H](O)[C@H]2[C@H]1CCn1c(=O)n(-c3ccccc3)c(=O)n12)c1cn([C@H]2COC[C@H]2O)nn1 | – | -1.7% [at 11.4 µM] |
| OCCNc1ncnc2c1ncn2[C@@H]1O[C@@H](CO)[C@H](O)[C@@H]1O | – | 3.15% [at 11.4 µM] |
| COC(=O)c1cc(OC)c(OC)cc1NC(=O)CSc1ccccc1 | – | 4.67% |
| COc1ccc([C@H](O)c2ccccn2)cc1 | – | 0.937% [at 11.4 µM] |
| Cc1ccc(C2Nc3ccccc3C(=O)N2Cc2ccco2)cc1 (stereo not given) | – | -19% |
| Cn1cccc1C(=O)N1CCC[C@@]2(CCN(Cc3ccccc3)C2)C1 | 2 µM (active) | – |
| COc1cccc(NC(=S)NNC(=O)C(C)n2nc(C)c([N+](=O)[O-])c2C)c1 (stereo not given) | – | -12.1% |
| N#C[C@H]1CN[C@H](N)N[C@@H]1N | – | 8.31% [at 11.4 µM] |
| COc1ccc(CCn2c3c(c(=O)[nH]c2=O)C(NC(=O)c2cccs2)(C(F)(F)F)C(=O)N3)cc1OC (stereo not given) | – | 1.98% |
| Fc1ccc2nc3[nH]c4ccccc4c3nc2c1 | – | -11% |
| CC(C)(Oc1ccc(CCNC(=O)c2ccc(Cl)cc2)cc1)C(=O)O | – | 4.92% [at 25.6 µM] |
